Data taken from PubChem BioAssay (Tox21).
Results filed as inconclusive are left out. Active and inactive are the calls of the source. Unless noted, the call rests on the fitted dose curve.

Key:
[1] = qHTS assay to identify small molecule antagonists of the vitamin D receptor (VDR) signaling pathway - cell viability counter screen (AID 743225; active means well fitted curve in the direction sought with a large enough effect in the repeat runs; an effect the other way counts as inactive or inconclusive; further: nearly all actives have a fitted effect of over 50% in size)
In short: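 Parallel cytotoxicity test: VDR-UAS-bla HEK 293T, 3 nM (final) 1-alpha,25-dihydroxyvitamin D3 with test compound, 16 h, 37C. Endpoint is CellTiter-Glo luminescence in the same wells.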

[2] = qHTS assay to identify small molecule agonists of the NFkB signaling pathway (AID 1159509; active means well fitted curve in the direction sought with a large enough effect in the signal ratio in the repeat runs, not every such curve was filed as active; the % refers to the signal ratio; further: series mostly up to about 61 µM)
In short: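 After overnight attachment, reporter cells received test compounds, DMSO or positive controls and were incubated 5 hr at 37 C. FRET substrate was then added for 1.5 hr at room temperature before dual-emission fluorescence reading.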

[3] = qHTS assay to identify small molecule agonists of the NFkB signaling pathway - cell viability counter screen (AID 1159515); further: series mostly up to about 61 µM; nearly all actives have a fitted effect of over 55% in size
In short: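 Viability in NFkB-bla ME-180 cells was measured by CellTiter-Glo luminescence, 30 min room temperature, in wells already treated 5 hr with compounds and read for reporter FRET.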

[4] = qHTS assay to identify small molecule agonists of the endoplasmic reticulum stress response signaling pathway (AID 1159516; active means well fitted activation curve with a large enough effect in the signal ratio in the repeat runs, not every such curve was filed as active; the % refers to the signal ratio)
In short: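 ER stress element reporter (bla) in HeLa. 1,500 cells/well, overnight attachment; 5 hr compound; 2 hr RT substrate; dual-emission fluorescence.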

[5] = qHTS assay to identify small molecule agonists of the endoplasmic reticulum stress response signaling pathway - cell viability counter screen (AID 1159517);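 further: HeLa cells carrying an ER stress response element beta-lactamase reporter; series mostly up to about 61 µM; nearly all actives have a fitted effect of over 50% in size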
In short: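 Luminescence readout: CellTiter-Glo, 30 min RT, same wells as the ESRE-bla reporter read. HeLa ESRE-bla, 1,500 cells/well, o/n 37 C; cpd 5 hr 37 C/5% CO2.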

[6] = qHTS assay to identify small molecule antagonists of the retinoid-related orphan receptor gamma (ROR-gamma) signaling pathway - cell viability counter screen (AID 1159520; active means well fitted curve in the direction sought with a large enough effect in the repeat runs; an effect the other way counts as inactive or inconclusive; further: nearly all actives have a fitted effect of over 50% in size)
In short: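 Tet-on ROR gamma CHO cells (1,000/well) were plated 4 hr, given compounds in DMSO for 2 hr at 37 C, then induced with 1 uM final doxycycline for 16 hr. Viability was read as ATP by CellTiter-Glo luminescence after 30 min.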

[7] = qHTS assay to identify small molecule agonists of the AP-1 signaling pathway - cell viability counter screen (AID 1159525); further: nearly all actives have a fitted effect of over 55% in size
In short: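 ME-180 AP-1-bla, 2500 cells/well, Opti-MEM + 0.5% dialyzed FBS; overnight 37 °C; cpd 15-pt titration, 5 h 37 °C; CellTiter-Glo 30 min RT; luminescence read; normalised to TOAB and DMSO controls.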

[8] = qHTS assay to identify small molecule agonists of the AP-1 signaling pathway (AID 1159526)
[9] = qHTS assay to identify small molecule agonists of the vitamin D receptor (VDR) signaling pathway - cell viability counter screen (AID 743224; active means well fitted curve in the direction sought with a large enough effect in the repeat runs; an effect the other way counts as inactive or inconclusive; further: series mostly up to about 63 µM; nearly all actives have a fitted effect of over 50% in size)
In short: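 VDR-bla cell line, quantitative HTS format; 16 h compound incubation (37C, 5% CO2); ATP-based CellTiter-Glo luminescence measured in the reporter assay wells.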

[10] = biological target: Nuclear receptor ROR-gamma (Homo sapiens) (UniProt P51449); test: qHTS assay to identify small molecule antagonists of the retinoid-related orphan receptor gamma (ROR-gamma) signaling pathway (AID 1159521; active means well fitted curve in the direction sought with a large enough effect in the repeat runs; an effect the other way counts as inactive or inconclusive)
In short: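 Decreased RORE-driven luciferase luminescence indicates antagonism. Tet-on RORγ CHO cells received compound, then 1 uM final doxycycline 2 h later; signal read after 16 h incubation.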

Measured: outcome

CCOc1cccc(N)c1
not listed: [9] | [10]
inactive: all other assays above

CC(C)NC(=O)c1ccc(C=O)cc1
not listed: [9] | [10]
inactive: all other assays above

N#Cc1cscn1
not listed: [6]
inactive: all other assays above

O=Cc1cc2ccccc2o1
not listed: [10]
inactive: all other assays above

C=C(C)c1cccc(C(C)(C)N=C=O)c1
not listed: [6] | [9]
inactive: all other assays above

CCCC(=O)Nc1ccc(OCC(O)CNC(C)C)c(C(C)=O)c1 (centres undefined)
not listed: [6] | [7]
inactive: all other assays above

CCCCCCCCCCCCCBr
not listed: [1] | [6]
inactive: all other assays above

Cc1c(C(=O)c2c[nH]n(C)c2=O)ccc(S(C)(=O)=O)c1C1=NOCC1
not listed: [6] | [7]
inactive: all other assays above

CC(C)=CCC[C@@](C)(O)[C@H]1CC=C(C)CC1
not listed: [6]
inactive: all other assays above

CN(C)CCCO[C@@H]1[C@H]2OC(C)(C)O[C@H]2O[C@@H]1C(O)CO (some centres undefined)
not listed: [9] | [10]
inactive: all other assays above

CC(C)=CCC/C(C)=C/COC=O
not listed: [7] | [10]
inactive: all other assays above

C#CCN[C@@H]1CCc2ccccc21
not listed: [6]
inactive: all other assays above

NCC1(Cc2noc(=O)[nH]2)CCCCC1
not listed: [6]
inactive: all other assays above

Cc1c(N)cccc1Cl
not listed: [6]
inactive: all other assays above

CC/C(C)=N\O[Si](C)(O/N=C(\C)CC)O/N=C(\C)CC
not listed: [6]
inactive: all other assays above

CCCCCc1cccc(=O)o1
not listed: [1] | [6] | [7]
inactive: all other assays above

CC1OCCC1=O (centres undefined)
not listed: [9] | [10]
inactive: all other assays above

CC(C)(CO)C(O)C(=O)NCCCO (centres undefined)
not listed: [6]
inactive: all other assays above

CC(C)(C)NC[C@H](O)COc1cccc2c1CCCC2=O
not listed: [6] | [9]
inactive: all other assays above

Cc1c(Cl)cccc1Cl
not listed: [6] | [7]
inactive: all other assays above

CC(=O)CC(=O)Nc1ccc(C)cc1C
not listed: [6]
inactive: all other assays above

CC1(C)O[C@H]2CC(=O)OC[C@]23[C@H]2CC[C@@]4(C)[C@H](c5ccoc5)OC(=O)[C@H]5O[C@]54[C@]2(C)C(=O)C[C@@H]13
not listed: [6] | [7]
inactive: all other assays above

OC[C@H]1O[C@@H](O[C@@H]2[C@@H](CO)O[C@](O)(CO)[C@H]2O)[C@H](O)[C@@H](O)[C@H]1O
not listed: [6]
inactive: all other assays above

CC(N)CCCC(C)(C)O (centres undefined)
not listed: [7] | [10]
inactive: all other assays above

CC(O)CC(C)O (centres undefined)
not listed: [6]
inactive: all other assays above

COc1cc2c(cc1OC)C(=O)C(CC1CCN(Cc3ccccc3)CC1)C2 (centres undefined)
not listed: [6]
inactive: all other assays above

COCCc1ccccn1
not listed: [6]
inactive: all other assays above

CCOC(=O)CC1(C)OCC(C)O1 (centres undefined)
not listed: [7] | [10]
inactive: all other assays above

C[C@]12CCC(=O)C=C1CC[C@H]1[C@@H]3CC[C@](O)(C(=O)CO)[C@@]3(C)C[C@H](O)[C@@]12F
not listed: [3]
inactive: all other assays above

CC(=O)C1C(=O)C=C(C)OC1=O (centres undefined)
not listed: [2] | [10]
inactive: all other assays above

C=C(C)[C@@H]1CC=C(C)CC1
not listed: [2] | [6] | [10]
inactive: all other assays above

CC(=O)C(C)O (centres undefined)
not listed: [3]
inactive: all other assays above
